Data taken from article PMC11062922 (Nature Chemical Biology, 2023).
Read-outs that look alike come from different tables or passages of the source.

What was measured:
Parameters in all cases: species or system human, MV4-11 + K-562 + COLO205 + SK-N-BE2 + OVCAR-8
Settings in all cases: read-out: apparent Kd, n = 1
[1] = tested on: PRKD2
[2] = tested on: PRKD3
[3] = tested on: CDK7
[4] = tested on: ERCC2
[5] = tested on: FER
[6] = tested on: LATS1
[7] = tested on: MYLK3
[8] = tested on: PLK4
[9] = tested on: PRKAA1
[10] = tested on: PRKCD
[11] = tested on: PRKCQ
[12] = tested on: PTK2B
[13] = tested on: PTK2
[14] = tested on: RPS6KA6
[15] = tested on: STK10
[16] = tested on: TNK2
[17] = tested on: MARK4
[18] = tested on: FLT3
[19] = compound concentrations:100 nM and 1000 nM (sheet 'Samples')

Fc1ccc(-c2c(-c3ccncc3)[nH]c3cccnc23)cc1 [RO1153853-000]
potency estimated from few doses ([1]; compound concentrations: 100 nM and 1000 nM (sheet 'Samples'), CATDS: 5.7434995830704397E-2): 1020 nM
potency estimated from few doses ([2]; compound concentrations: 100 nM and 1000 nM (sheet 'Samples'), CATDS: 5.1990975037574202E-2): 1420 nM

NCCNS(=O)(=O)c1ccc(-c2ccnc3[nH]ccc23)cc1 [GSK977617A]
potency estimated from few doses [3, 19]: 159 nM
potency estimated from few doses [4, 19]: 203 nM
potency estimated from few doses [5, 19]: 238 nM
potency estimated from few doses [6, 19]: 121 nM
potency estimated from few doses [7, 19]: 996 nM
potency estimated from few doses [8, 19]: 584 nM
potency estimated from few doses [9, 19]: 453 nM
potency estimated from few doses [10, 19]: 1080 nM
potency estimated from few doses [11, 19]: 1950 nM
potency estimated from few doses [12, 19]: 335 nM
potency estimated from few doses [13, 19]: 343 nM
potency estimated from few doses [14, 19]: 373 nM
potency estimated from few doses [15, 19]: 2400 nM
potency estimated from few doses [16, 19]: 233 nM

CCn1c(-c2nonc2N)nc2c(C#CCN)ncc(OCCCN)c21.O=C(O)C(F)(F)F [GSK561866B]
potency estimated from few doses ([6]; compound concentrations: 100 nM and 1000 nM (sheet 'Samples'), CATDS: 0.187665654048491): 38.9 nM

CCn1c(-c2nonc2N)nc2c(-c3ccccc3)ncc(OCCCN)c21.CCn1c(-c2nonc2N)nc2c(-c3ccccc3)ncc(OCCCN)c21.O=C(O)C(F)(F)F.O=C(O)C(F)(F)F [GSK260205A]
potency estimated from few doses ([6]; compound concentrations: 100 nM and 1000 nM (sheet 'Samples'), CATDS: 3.5695697906411097E-2): 734 nM
potency estimated from few doses ([10]; compound concentrations: 100 nM and 1000 nM (sheet 'Samples'), CATDS: 3.0969413640761199E-2): 1160 nM
potency estimated from few doses ([1]; compound concentrations: 100 nM and 1000 nM (sheet 'Samples'), CATDS: 3.1729313210787799E-2): 1070 nM
potency estimated from few doses ([2]; compound concentrations: 100 nM and 1000 nM (sheet 'Samples'), CATDS: 2.8953203938898799E-2): 1510 nM

Clc1cc(Cl)cc(Nc2ccnc(Nc3cc(Cl)cc(Cl)c3)n2)c1 [GSK175726A]
potency estimated from few doses ([3]; compound concentrations: 100 nM and 1000 nM (sheet 'Samples'), CATDS: 1.9330129421886999E-2): 142 nM
potency estimated from few doses ([4]; compound concentrations: 100 nM and 1000 nM (sheet 'Samples'), CATDS: 2.00031391959163E-2): 132 nM
potency estimated from few doses ([5]; compound concentrations: 100 nM and 1000 nM (sheet 'Samples'), CATDS: 2.0209257750724199E-2): 130 nM
potency estimated from few doses ([6]; compound concentrations: 100 nM and 1000 nM (sheet 'Samples'), CATDS: 8.3705854443938306E-3): 1830 nM
potency estimated from few doses ([17]; compound concentrations: 100 nM and 1000 nM (sheet 'Samples'), CATDS: 9.0821419541050104E-3): 1200 nM
potency estimated from few doses ([8]; compound concentrations: 100 nM and 1000 nM (sheet 'Samples'), CATDS: 9.9833619636259807E-3): 805 nM
potency estimated from few doses ([9]; compound concentrations: 100 nM and 1000 nM (sheet 'Samples'), CATDS: 1.70258179859262E-2): 183 nM
potency estimated from few doses ([11]; compound concentrations: 100 nM and 1000 nM (sheet 'Samples'), CATDS: 8.3428687268584899E-3): 1870 nM
potency estimated from few doses ([12]; compound concentrations: 100 nM and 1000 nM (sheet 'Samples'), CATDS: 1.7764778222698001E-2): 168 nM
potency estimated from few doses ([13]; compound concentrations: 100 nM and 1000 nM (sheet 'Samples'), CATDS: 2.2055583015587899E-2): 111 nM
potency estimated from few doses ([14]; compound concentrations: 100 nM and 1000 nM (sheet 'Samples'), CATDS: 2.32464475712073E-2): 101 nM
potency estimated from few doses ([15]; compound concentrations: 100 nM and 1000 nM (sheet 'Samples'), CATDS: 8.4721916216742802E-3): 1710 nM
potency estimated from few doses ([16]; compound concentrations: 100 nM and 1000 nM (sheet 'Samples'), CATDS: 2.7223225317324601E-2): 77.1 nM

CN(C)CCNC(=O)Nc1ccc(N(C)c2ccnc(Nc3ccc(CS(C)(=O)=O)cc3)n2)cc1.Cl [GW830900A]
potency estimated from few doses [18, 19]: 39.9 nM

O=C(O)C(F)(F)F.O=c1[nH]ccc2nc(N[C@@H]3CCNC3)nc(Nc3ccc4c(c3)S(=O)(=O)CC4)c12 [GSK2181306A]
potency estimated from few doses ([18]; compound concentrations: 100 nM and 1000 nM (sheet 'Samples'), CATDS: 8.5928839760778392E-3): 1430 nM
potency estimated from few doses ([6]; compound concentrations: 100 nM and 1000 nM (sheet 'Samples'), CATDS: 9.3348582894500695E-3): 1060 nM
potency estimated from few doses ([17]; compound concentrations: 100 nM and 1000 nM (sheet 'Samples'), CATDS: 1.39607166136132E-2): 364 nM
potency estimated from few doses ([7]; compound concentrations: 100 nM and 1000 nM (sheet 'Samples'), CATDS: 1.37346756795961E-2): 378 nM
potency estimated from few doses ([8]; compound concentrations: 100 nM and 1000 nM (sheet 'Samples'), CATDS: 1.0301359054319901E-2): 780 nM
potency estimated from few doses ([9]; compound concentrations: 100 nM and 1000 nM (sheet 'Samples'), CATDS: 1.0186150726121701E-2): 806 nM
potency estimated from few doses ([10]; compound concentrations: 100 nM and 1000 nM (sheet 'Samples'), CATDS: 1.35004304297044E-2): 393 nM
potency estimated from few doses ([11]; compound concentrations: 100 nM and 1000 nM (sheet 'Samples'), CATDS: 2.6170878676828799E-2): 109 nM
potency estimated from few doses ([1]; compound concentrations: 100 nM and 1000 nM (sheet 'Samples'), CATDS: 1.40189699777229E-2): 361 nM
potency estimated from few doses ([2]; compound concentrations: 100 nM and 1000 nM (sheet 'Samples'), CATDS: 1.3161717541215199E-2): 416 nM
potency estimated from few doses ([12]; compound concentrations: 100 nM and 1000 nM (sheet 'Samples'), CATDS: 0.14676588130533899): 7.85 nM
potency estimated from few doses ([13]; compound concentrations: 100 nM and 1000 nM (sheet 'Samples'), CATDS: 1.26908044815701E-2): 453 nM
potency estimated from few doses ([14]; compound concentrations: 100 nM and 1000 nM (sheet 'Samples'), CATDS: 1.2402205913088901E-2): 478 nM
potency estimated from few doses ([15]; compound concentrations: 100 nM and 1000 nM (sheet 'Samples'), CATDS: 1.4244346039845699E-2): 349 nM

Cc1cccc(Nc2nc(N[C@H]3CCNC3)ncc2C(N)=O)c1.Cl [GSK2197149A]
potency estimated from few doses [18, 19]: 1070 nM
potency estimated from few doses [7, 19]: 2040 nM
potency estimated from few doses [1, 19]: 1170 nM
potency estimated from few doses [2, 19]: 1890 nM

CC(C)Oc1ccc2c(-c3ccnc(Nc4ccc(N5CCN(C)CC5)cc4)n3)cnn2n1 [GW696155X]
potency estimated from few doses [18, 19]: 479 nM
potency estimated from few doses [6, 19]: 1500 nM
potency estimated from few doses [17, 19]: 1800 nM
potency estimated from few doses [8, 19]: 506 nM
potency estimated from few doses [1, 19]: 482 nM
potency estimated from few doses [2, 19]: 1110 nM
